Key:
Experiment in all cases: PBM binding z-score (relative to random genomic background probes); higher = stronger binding; sequences stand for … in GC…GCGATTGACAGCGTAGAATGAAGG
[1] = system: FXR:RXRa (NR concentration 270 nM, RXRa partner concentration 90 nM)
In short: (§1)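 Custom Agilent 4×180K protein-binding microarrays carried double-stranded probes. Their 34-nt variable regions held direct-repeat seeds, single-nucleotide variants, half-site ablations and random human genomic background sequences. Arrays were incubated 1 h with ligand-free nuclear receptor dimers in PBS pH 7.4, 2% milk, 0.02% Triton X-100, 1 mM DTT, 0.2 mg/mL BSA and 0.4 mg/ml salmon testes DNA. Antibodies against each partner (one per run) detected binding, and scanned fluorescence was regression-normalized. Binding z-scores use random background probes as reference.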

[2] = system: LXRa:RXRa (NR concentration 270 nM, RXRa partner concentration 90 nM)
In short: as §1

[3] = system: LXRa homodimer (NR concentration 270 nM)
In short: as §1

[4] = system: LXRb:RXRa (NR concentration 270 nM, RXRa partner concentration 90 nM)
In short: as §1

[5] = system: LXRb homodimer (NR concentration 270 nM)
In short: as §1

[6] = system: PPARa:RXRa (NR concentration 270 nM, RXRa partner concentration 90 nM)
In short: as §1

[7] = system: PPARg:RXRa (NR concentration 180 nM, RXRa partner concentration 90 nM)
In short: as §1

[8] = system: PPARg:RXRa 270nM:90nM, anti-RXR (NR concentration 270 nM, RXRa partner concentration 90 nM)
In short: as §1

[9] = system: PPARg:RXRa 30nM:10nM, anti-RXR (NR concentration 30 nM, RXRa partner concentration 10 nM)
In short: as §1

[10] = system: PPARg:RXRa 90nM:30nM, anti-RXR (NR concentration 90 nM, RXRa partner concentration 30 nM)
In short: as §1

[11] = system: PPARg:RXRa DBDmut IVT, anti-RXR (DBD mutation: RXRa K156A/R161A, NR concentration 270 nM, RXRa partner concentration 90 nM)
In short: as §1

[12] = system: PPARg:RXRa IVT, anti-PPARg (NR concentration 270 nM, RXRa partner concentration 90 nM)
In short: as §1

[13] = system: PPARg DBDmut:RXRa IVT, anti-PPARg (DBD mutation: PPARg1 K132A/R137A, NR concentration 270 nM, RXRa partner concentration 90 nM)
In short: as §1

[14] = system: PPARg DBDmut IVT, anti-PPARg (DBD mutation: PPARg1 K132A/R137A, NR concentration 270 nM)
In short: as §1

[15] = system: PPARg homodimer (NR concentration 180 nM)
In short: as §1

[16] = system: PXR:RXRa (NR concentration 270 nM, RXRa partner concentration 90 nM)
In short: as §1

[17] = system: PXR homodimer (NR concentration 270 nM)
In short: as §1

[18] = system: RARa:RXR (NR concentration 270 nM, RXRa partner concentration 90 nM)
In short: as §1

[19] = system: RARa homodimer (NR concentration 270 nM)
In short: as §1

[20] = system: RARb:RXRa (NR concentration 270 nM, RXRa partner concentration 90 nM)
In short: as §1

Row | Sequence | PBM binding z-score [1] | PBM binding z-score [2] | PBM binding z-score [3] | PBM binding z-score [4] | PBM binding z-score [5] | PBM binding z-score [6] | PBM binding z-score [7] | PBM binding z-score [8] | PBM binding z-score [9] | PBM binding z-score [10] | PBM binding z-score [11] | PBM binding z-score [12] | PBM binding z-score [13] | PBM binding z-score [14] | PBM binding z-score [15] | PBM binding z-score [16] | PBM binding z-score [17] | PBM binding z-score [18] | PBM binding z-score [19] | PBM binding z-score [20]
1 | ATATGTAGGTTAGCTGGGGTCGTTCAGACTAGGC | 1.41 | 3.09 | 0.399 | 2.71 | 0.5 | 3.82 | 3.96 | 3.57 | 1.33 | 2.73 | 6.38 | 6.16 | 1.24 | 1.41 | 0.751 | 4.69 | 1.3 | 2.76 | 0.512 | 1.51
2 | TCTAGTTGGTCTCGGAGGTCACACACGACGGGTA | 2.68 | 3 | 2.28 | 3.18 | 0.844 | 3.52 | 1.68 | 3.05 | 3.33 | 3.13 | 1.7 | 2.32 | 1.38 | 1.29 | 2.19 | 4.11 | 0.901 | 4.22 | 0.998 | 3.35
3 | TTACCAAGCTGAGCTGAGGTCGTTGATCCAACTC | 0.0307 | -0.149 | -0.687 | -0.148 | -1.09 | 0.413 | -0.752 | -0.18 | -0.479 | -0.597 | -0.796 | -0.588 | -0.701 | -1.02 | -1.16 | 1.06 | 0.0399 | 0.708 | -1.15 | 0.0389
4 | AGTCAAAGTTCACTAGGTAACGTTAGATTCAGCT | 5.17 | 5.24 | 3.17 | 2.95 | 1.04 | 4.7 | 7.15 | 6.57 | 3.45 | 6.1 | 2.64 | 4.82 | 1.46 | 1.15 | 2.91 | 3.95 | 2.61 | 3.1 | 0.915 | 4.65
5 | CGAACTAGGTCATTGACATGACAGTGAATAGTAA | 5.2 | 3.24 | 0.582 | 2.31 | -0.197 | 4.88 | 7.61 | 6.52 | 3.97 | 6.29 | 8.34 | 8.44 | 3.7 | 2.52 | 1.93 | 1.45 | -0.208 | 2.28 | 0.896 | 3.62
6 | TCTTGTAGATCAAAGGTTAAGCAAGCCGAAGCCT | 1.32 | 2.21 | 0.224 | 2.12 | -0.28 | 5.08 | 8.51 | 8.42 | 9.42 | 9.87 | 2.3 | 4.26 | 1.03 | 0.316 | 0.998 | 2.14 | -0.0892 | 3.34 | -0.483 | 2.11
7 | ATCTCTAGGTAACAAGTTCAGCGAAAGAGAGGAC | 0.684 | 0.959 | 0.732 | 0.934 | 1.33 | 2.01 | 1.88 | 2.43 | 0.884 | 2.22 | 3.7 | 2.88 | 1.31 | 2.15 | 1.32 | 1.9 | 1.83 | 1.15 | 1.27 | 1.81
8 | TATACAGGGTCAAAGGCCAGACTACGAATGTCGA | 7.5 | 6.15 | 2.32 | 4.84 | 2.22 | 6.39 | 8.41 | 7.38 | 5.4 | 7.02 | 2.56 | 5.03 | 3.07 | 1.98 | 2.4 | 4.42 | 0.626 | 6.23 | 1.41 | 4.56
9 | ACTAGCAGGCCAAGGGTCACTCGAGATTAGTCCG | 2.44 | 2.89 | 0.209 | 2.6 | -0.293 | 4.51 | 7.9 | 7.44 | 6.36 | 8.11 | 1.3 | 3.54 | -0.0207 | -0.0831 | 2.15 | 3.15 | -0.376 | 3.97 | 0.545 | 3.48
10 | CCAGGCAGGTGAGAAGGTAACTCAGCCTCGATTA | -0.311 | -0.32 | -0.49 | -0.277 | -0.875 | 0.473 | 0.238 | 0.813 | -0.448 | 0.0901 | 0.637 | 0.291 | -1.38 | -1.33 | -0.318 | -0.256 | -0.513 | -0.0086 | -0.442 | 0.36
11 | TCAGACAGGTGTAGGTAACTCAGGTACGCAGTCG | 0.401 | 1.02 | 0.205 | 0.34 | -0.0818 | 0.643 | 0.472 | 1.78 | 3.54 | 2.76 | 2.33 | 0.315 | 0.327 | -0.523 | 0.265 | 0.373 | 0.461 | 0.495 | 0.784 | 0.406
12 | GCGACTGGGGCATCACCAGGTTACCATAACTTAA | -0.25 | -0.178 | -0.0644 | 0.637 | -0.712 | 1.02 | 1.1 | 0.672 | -0.379 | 0.216 | 3.65 | 3.39 | -0.477 | -0.785 | 0.0676 | 0.244 | -0.357 | 0.695 | -0.656 | 0.96
13 | ATCTCTAGGTAAAGATTGTTCAGTGAATGCAAAT | 0.226 | 0.124 | 0.091 | 0.234 | 0.621 | 0.0998 | 0.137 | 0.495 | 0.342 | 0.381 | 2.3 | 1.85 | 0.903 | 0.841 | 0.219 | 0.132 | 0.182 | 0.436 | 1.35 | 0.105
14 | AGAGCGAGGGCAATGAGTTGATAGCACGGGTGGC | -0.116 | -0.109 | -0.331 | -0.283 | -0.845 | 0.406 | 0.562 | -0.152 | -0.57 | -0.736 | 0.771 | 0.253 | 0.00949 | -1.18 | -0.656 | 1.38 | 4.01 | 0.0108 | -1 | 2.13
15 | ATATGTAGGTTAGCTGGGGTCAGTCAGACTAGGC | 2.47 | 4.36 | 0.893 | 3.37 | 0.881 | 4.38 | 5.08 | 4.38 | 1.86 | 3.72 | 6.39 | 6.31 | 2.61 | 1.83 | 1.96 | 5.06 | 1.14 | 3.81 | 0.813 | 2.88
16 | GCTTGTAGATCAAGGCTAAGAAAGACTAAGCTAA | -1.48 | -0.741 | -0.903 | -0.837 | -0.875 | -0.665 | -0.447 | -0.418 | -0.329 | -0.359 | 0.902 | -0.107 | -0.0292 | -0.466 | -1.05 | -0.743 | -0.42 | -0.679 | -0.656 | -0.482
17 | GCTCTGAGGACAAGGTCAGAGCTTTGTCCGTAGA | 1.69 | 1.56 | -0.176 | 1.45 | -0.782 | 2.3 | 1.02 | 2.06 | 0.095 | 1.22 | 0.898 | 1.09 | -0.229 | -0.596 | 0.274 | 2 | -0.088 | 2.88 | -0.844 | 3.61
18 | ATATGTAGGTTACATCCGGGTCATACAGGCTATG | 2.09 | 4.15 | 1.41 | 2.85 | 0.809 | 4.64 | 6.34 | 5.27 | 2.96 | 4.81 | 7.27 | 7.54 | 4.07 | 3.35 | 3.84 | 3.46 | 1.19 | 4.26 | 0.627 | 2.41

— the supplement of paper PMC6555819
